BAZ2B block: blocks human BAZ2B; Q9UIF8; AlphaScreen BAZ2B-H3K14Ac peptide displacement; AID 504333; Potency, µM (titrated, usually from 114 µM), for inactives: at the highest dose activity change, negative = inhibition, actives largely listed as inhibitors; 4.4% of 360,000 active; further: potency means the concentration at half of the fitted maximal effect; on the % scale 0 is the no-effect control and ±100 the full control effect; nearly all actives have a fitted effect of over 60% in size
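BAZ2B 50 nM plus b-H3(5-23)K14Ac 50 nM, PBS pH 7.4/0.01% Tween-20, 30 min RT; compound added (max 110 uM), 30 min RT; streptavidin donor/Ni-chelate acceptor beads 10 ug/mL final, 20 min dark; AlphaScreen read.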
JMJD2A Tudor: inhibitors of human JMJD2A Tudor domain. AlphaScreen JMJD2A-Tudor / H3K4me3 peptide binding. Potency, µM (highest dose often 114 µM), for the others: at the top dose activity change, negative = inhibition, actives largely listed as inhibitors. 4.4% of 390,000 active; further: potency means the concentration at half of the fitted maximal effect; on the % scale 0 is the no-effect control and ±100 the full control effect; nearly all actives have a fitted effect of over 50% in size
Six1-Eya2 blk: blocks human Six1 binding to Eya2; AlphaScreen GST-Six1/His-Eya2 binding, biochemical; stronger effect = lower value; 0.56% of 360,000 active; activity change, % (test concentration not listed); Q15475+O00167; in the data active means activity change below about -65%; inconclusive means mostly about -30% to -63%; further: on the % scale 0 is the no-effect control and ±100 the full control effect
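Homogeneous AlphaScreen proximity assay pairing GST-Six1 with His-tagged Eya2 (added as 5X mix: 250 nM and 500 nM) in 50 mM Tris pH 8.0, 300 mM NaCl, 1 mM TCEP. Glutathione donor and nickel acceptor beads; 1 h, 37 °C, dark.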
G9a block: inhibitors of human histone lysine methyltransferase G9a; Q96KQ7; G9a H3K9 monomethylation, AlphaScreen, 2 h; Potency, µM (top dose mostly 102 µM), inactives show top-dose activity, negative = inhibition, most hits filed as inhibitors; 8.8% of 350,000 active; further: potency means the concentration at half of the fitted maximal effect; on the % scale 0 is the no-effect control and ±100 the full control effect; nearly all actives have a fitted effect of over 75% in size
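G9a (20 nM) was preincubated 15 min with compound, then reacted 2 h at room temperature with 500 nM biotin-H3K9 peptide and 20 µM SAM. Monomethyl-H3K9 detected by AlphaScreen using anti-H3K9me1 antibody.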
CtBP-E1A inh: inhibitors of CtBP/E1A interaction; AlphaScreen GST-E1A/His-CtBP binding, 1536-well; stronger effect = lower value; activity change, % (test concentration not listed); 0.49% of 340,000 active; AID 651724; in the data active means activity change below about -65%; inconclusive means mostly about -30% to -63%; further: on the % scale 0 is the no-effect control and ±100 the full control effect
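Homogeneous bead-based format: GST-tagged E1A captured on glutathione donor beads, His-tagged CtBP on nickel acceptor beads; compounds precede bead addition by 2 h at 37 °C.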
HP1b binding inh: blocks HP1-beta chromodomain binding to methylated histone tails; P83916; AlphaScreen HP1-beta / biotin-H3K9me3 peptide binding; Potency, µM (doses to about 114 µM), for inactives: at the highest dose activity change, negative = inhibition, usual class: inhibitors; 0.56% of 390,000 active; further: potency means the concentration at half of the fitted maximal effect; nearly all actives have a fitted effect of over 70% in size
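AlphaScreen: HP1-beta (50 nM) preformed 30 min with biotin-H3(1-18)K9me3 peptide (50 nM) in PBS pH 7.4, 0.01% Tween-20. Compound added for 30 min at RT, then streptavidin donor/nickel chelate acceptor beads (10 ug/mL) for 30 min.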
* hit, by the source's call; u = inconclusive; x = no result given; [ ] = remark or other dose. This is a sample that favours compounds with a hit; in the whole collection about 10% have one here. Unless noted, the call rests on the fitted dose curve; in most records, active means well fitted inhibition curve with a large enough effect; inconclusive means small, poorly fitted or top-dose-only effect; inactive means no such curve, though single readings can be large or run the other way.

SMILES | BAZ2B block | JMJD2A Tudor | Six1-Eya2 blk | G9a block | CtBP-E1A inh | HP1b binding inh
C/C(=N\OCC(=O)N/N=C/c1ccccc1O)c1cccs1 | 18.5% | -15.1% | u | 84.8%[59 µM] | -67.0* | 38.4%
CCOc1cc(/C=N/N=C2/NC(=O)C(CC(=O)O)S2)ccc1OCc1ccccc1Cl (centres undefined) | 50.1µM* | u | 1.9 | u | -1.4 | 13.6%
Cc1ccc(C)c(N2CCN(C(=O)C(CC(C)C)NS(=O)(=O)c3ccc4nc(C)sc4c3)CC2)c1 (centres undefined) | 2.9% | -24.9% | x | -1.6%[59 µM] | x | 47.8%
CC1=CC(=O)C(C(C)C)=CC1=NC(=O)c1ccc(C)cc1 | 39.8µM* | 50.1µM* | -2.2 | 8.91µM* | x | 22.4µM*
Cc1nc2c(C)cccn2c1/C(O)=C1\C(=O)C(=O)N(CCN2CCOCC2)C1c1ccncc1 (centres undefined) | 79.4µM* | 5.62µM* | 10.3 | -50.6%[12.7 µM] | 0.1 | u
CC(C)(C)c1cc(-c2n[nH]c(=S)n2-c2ccc(Cl)cc2)n[nH]1 | u | 39.8µM* | -8.7 | u | -0.5 | -12.2%
Cc1ccc(NC(=O)Cn2nnnc2-c2ccccc2N)cc1 | -3.9% | -27.0% | x | 2.2%[59 µM] | x | 1.5%
COc1ccc(Cl)cc1NC(=O)CNCc1cccs1 | 70.8µM* | 4.47µM* | 10.5 | 0.6% | x | u
COC(=O)c1c(NC(=O)Cc2coc3cc(C)ccc23)sc2c1CCC2 | -12.9% | -14.6% | x | u | x | -6.0%
Cc1cc(NC(=O)COc2ccccc2C)ccc1NC(=O)c1cccs1 | 7.5% | -10.2% | -1.0 | 79.4µM* | 0.0 | 9.0%
Cc1ccc(C2/C(=C(\O)c3cnn(-c4ccccc4)c3C)C(=O)C(=O)N2CCN(C)C)o1 (centres undefined) | -23.5% | -8.9%[11.4 µM] | -0.6 | -31.7%[59 µM] | 0.7 | 53.0%
COc1ccc(/C=C2\SC(=S)N(c3cccnc3)C2=O)cc1 | -1.9% | -0.3% | -1.5 | -16.1%[12.7 µM] | x | 16.7%[57 µM]
Cc1ccc(-n2nc3c(=O)n(CCCC(=O)NC(C)c4ccccc4)nc(C)c3c2C)cc1 (centres undefined) | -2.0% | 4.8% | x | 4.4%[59 µM] | x | 57.4%
CCN(CC)c1ccc(-n2cc3c(=O)n(C)c(=O)n(C)c3c2)cc1 | 31.6µM* | 56.2µM* | u | -39.1%[12.7 µM] | u | 31.6µM*
CCOc1ccc(-c2nnc(NC(=O)Cc3cc(OC)c(OC)c(OC)c3)o2)cc1 | 22.4µM* | 28.2µM* | -10.4 | -9.2%[2.33 µM] | -15.5 | 36.3%
COc1ccc(Nc2nc(-c3cccc(OC)c3O)nc3ccccc23)cc1 | 39.8µM* | u | u | 50.1µM* | u | -16.2%
CCOC(=O)c1cnc(Nc2nc3ccccc3o2)nc1CN1CCN(C)CC1 | 79.4µM* | u | -86.9* | 55.7%[0.501 µM] | -84.7* | -6.2%
CC(C)(C)NC(=O)NC(=O)CN1CCN(c2ccc(O)cc2)CC1 | -27.0% | 22.4µM* | 2.3 | 3.16µM* | 6.3 | u
C#CCOCCOCCOCCNc1nc(N2CCN(C(=O)[C@H](Cc3ccc(O)cc3)n3cc([C@@H](N)C(C)CC)nn3)CC2)nc(N2CCN(C(=O)[C@H](Cc3cc4ccccc4[nH]3)n3cc([C@@H](N)Cc4ccc(O)cc4)nn3)CC2)n1 (some centres undefined) | 31.6µM* | x | x | u | x | x
CC1(C)CC(=O)C2=C(C1)OC(N)=C(C#N)C21CCN(C(=O)OCc2ccccc2)CC1 | 10.5% | -23.3% | -0.3 | -32.9%[2.33 µM] | -2.1 | 3.6%
COc1cccc(CNC(=O)C2=C(C)C(=O)OC23CCN(C(C)=O)CC3)c1OC | 7.1% | 1.0% | x | -4.9%[59 µM] | x | 34.8%
CCOC(=O)c1ccc(NC(=S)NNC(=O)C2(C)CC2(Cl)Cl)cc1 (centres undefined) | 11.2% | -18.1% | -0.9 | 10µM* | 1.6 | -1.6%
COc1ccc(CNc2ncncc2-c2ccoc2)c(OC)c1 | x | x | x | -0.1%[0.501 µM] | x | x
CCOc1ccc(C2c3[nH]c4ccccc4c3CCN2C(=O)Cc2cccc(OCC)c2OCC)cc1 (centres undefined) | u | u | x | -25.2%[59 µM] | x | -19.2%[57 µM]
COc1ccc(-c2nc(S(=O)(=O)c3ccc(C)cc3)c(N3CCCC3)o2)cc1 | -24.5% | u | -3.4 | u | -20.0 | 79.4µM*
SMILES | BAZ2B block | JMJD2A Tudor | Six1-Eya2 blk | G9a block | CtBP-E1A inh | HP1b binding inh
CCOc1ccc2nc(NC(=O)c3nc(SCc4ccccc4C)ncc3Cl)sc2c1 | -1.0% | -14.5% | x | 7.4%[59 µM] | x | 23.2%
O=S(=O)(Nc1cc(F)ccc1F)c1ccc2[nH]c3c(c2c1)CCCC3 | u | u | x | u | x | -16.5%
Cc1nn(C)c(C)c1CN(C)C(=O)C1CCC(=O)N(C2CCCCCC2)C1 (centres undefined) | 10.8% | -2.1% | 11.8 | x | 0.6 | 17.5%
Cn1c(SCC(=O)O)nnc1-c1cccc(NC(=O)c2cccc3ccccc23)c1 | -13.3% | -4.4%[11.4 µM] | -4.0 | 31.6µM* | -6.8 | 33.2%
Cc1ccc(NC(=O)C(C)SCc2nc3sc4c(c3c(=O)[nH]2)CCCC4)nc1 (centres undefined) | -21.4% | 0.3% | 1.5 | -10.2% | 6.4 | 37.9%
COc1ccc(CN(Cc2cccnc2)S(=O)(=O)c2ccc(-n3cnnn3)c(OC)c2)cc1 | -24.9% | -20.0% | 1.5 | 1.9% | -0.4 | 18.8%
COc1cccc(C2C(C(N)=O)=C(C)Nc3ncnn32)c1 (centres undefined) | -0.7% | 3.8% | x | 3.8%[59 µM] | x | 32.6%
Cc1ccc(-c2cc(C(=O)Nc3nccs3)c3ccccc3n2)o1 | -36.3% | u | u | 4.47µM* | -2.8 | 17.0%
COc1cccc(C(=O)Nc2nc(-c3ccncc3)cs2)c1 | x | -15.9% | -5.1 | 31.6µM* | -6.3 | 7.5%
COc1ccccc1CNC(=O)c1ccc2nc(N3CCCCC3)sc2c1 | 3.5% | 4.0% | x | 20.7%[59 µM] | x | 53.5%
CN(C)c1ccc(-c2cc(Nc3ccc(F)cc3)ncn2)cc1 | x | x | x | 1.7%[0.501 µM] | x | x
COc1cccc(C2c3c(ncn(-c4ccccc4)c3=N)Oc3ccc4ccccc4c32)c1 (centres undefined) | x | 56.2µM* | x | x | x | x
COC(=O)c1ccc(-n2c(C)cc(C(=O)COC(=O)C3=COCCO3)c2C)cc1 | x | -18.9% | -4.0 | x | -12.4 | -1.8%
Nc1c2c(nc3ccc(Br)cc13)N(c1ccccc1)CC2 | 39.8µM* | 10µM* | -7.9 | u | -0.5 | 50.1µM*
CCC(=O)c1ccccc1OCCCN1CCC(Cc2ccccc2)CC1 | -34.3% | 35.5µM* | -12.5 | 39.8µM* | -2.6 | u
Nc1nc(-c2ccc(-c3ccccc3)cc2)cs1 | -32.2% | -23.1% | -19.2 | 44.7µM* | -22.2 | -8.3%
COc1cc(/C=C2\SC(=O)N(Cc3ccc(Cl)cc3)C2=O)cc([N+](=O)[O-])c1O | 15.8µM* | 8.91µM* | -4.7 | -116.3%[59 µM] | -3.3 | 12.6µM*
CC(C)(C)Cc1nnc(NS(=O)(=O)c2ccc([N+](=O)[O-])cc2)s1 | u | -6.1% | 4.8 | -12.4% | 4.8 | 18.5%
Cc1ccc2c(c1)c(=O)c(S(=O)(=O)c1ccc(F)cc1)cn2CC(=O)Nc1ccc2c(c1)OCO2 | -18.5% | -23.8% | x | -9.7%[59 µM] | x | 13.2%
Cc1cccc(NC(=O)C(=O)NCCc2csc(-c3ccc(C(F)(F)F)cc3)n2)c1C | 5.1% | -9.0% | x | 12.7%[59 µM] | x | 13.5%[57 µM]
